These results are taken from PubChem BioAssay (NCI).

Several values for one entry are separate records, joined by “and”; a condition that tells them apart may be missing. Identical values can stand only once. The panel holds about 83,000 compounds, 20% with a hit somewhere; the sample as a whole holds those more often.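 Interpretation: 100, growth as untreated; towards 0, rising growth inhibition; 0, no net growth; 0 to -100, cell death. Compounds scoring below 10 were considered active.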 A number with no mark means an inactive call.

For this test, the system named is HL-60(TB) leukemia. The test is described as follows: NCI-60 one-dose screen, 48 h (100 = growth as untreated, 0 = no growth, -100 = all killed). The note with it: 10 µM unless noted.
`O=C(c1ccccc1)C1C(=O)N2C(=S)N(c3ccccc3)C(=O)C2C1c1ccc(Cl)cc1` (stereo not given): the growth was 100%. Consider `O=C1C=CC(=O)N1c1ccc2ccccc2c1`, for which the growth is 83.9% and 88.8%.

For `C=CCOc1c(Br)cc(Br)cc1Br`, the growth is 76.2%. With `NC(N)=Nc1nc2ccccc2o1`, the growth is 124%. For `CNCCNc1nc2ccccc2c2c(=O)c3cc(F)ccc3oc12`, the growth is 95.4%. Regarding `CSc1nc2sc3cc(Cl)ccc3n2c(=N)c1C#N`, the growth was 121%.

Consider `C=C(C[C@](O)(C(=O)/C=C/c1ccc(Cl)cc1)C(=O)OC)c1ccccc1`, for which the growth was 59.2%.

With `NC1=NC(c2ccccc2)C2=C(N1)/C(=C/c1ccccc1)CCC2` (stereo not given), the growth is 80.7%. With `Cc1ccc(/C=C2\SC(=S)N(CC(=O)NCCCN3CCOCC3)C2=O)cc1` the figure was 99.4%; with `CC(C)OC(=O)N1CCOCC1`, 116%.

Regarding `NS(=O)(=O)c1ccc(CCNC(=O)/C=C/c2ccc(Cl)cc2)cc1`, the growth is 89.1%.

As to `CCOC(=O)C12CCCC1=CC(=O)CC2` (stereo not given), the growth is 100%. The same measure for `CC[C@]12C=CCN3CC[C@@]4(c5cc(NC(=O)CCC(=O)OCc6cn(Cc7ccc(F)cc7)nn6)c(OC)cc5N(C)[C@H]4[C@@](O)(C(=O)OC)[C@@H]1OC(C)=O)[C@@H]32`: 96.8%; for `COc1ccc(CC(C#N)c2ccc(Cl)cc2)cc1` (stereo not given): 84%; for `CC1=C(/C=C/C(C)=C/C=C/C(C)=C/C(=O)O)C(C)(C)CCC1`: 79.2% and 46.2% and 67%.
